{
  "source": "PubChem BioAssay AID1259240",
  "about": "(Keith Lab, Institute of Cancer Science, University of …, 2017)",
  "note": "Values without a mark were called inactive. Calls of active or inactive are those of the source. Cut-off read from the data, not from the text of the source: active = fold change mostly below about -2 (no sharp cut-off); inactive = mostly above about -1.8.",
  "data": [
    {"assay": "modulation of TERT promoter-driven luciferase – cell-based, luciferase reporter, human, primary screen (AID 1259240)", "conditions": "A2780 TERT promoter luciferase reporter, 16 h; at 20 µM, fold versus average of vehicle-only wells", "values": [
      {"molecule": "Cc1csc(NC(=O)C2CCCN(S(=O)(=O)c3c(C)[nH]c(=O)[nH]c3=O)C2)n1", "note": "(stereo unspecified)", "fold change": -1.1},
      {"molecule": "CCOC(=O)C1CCCN(c2c(OCC)c(=O)c2=O)C1", "note": "(stereo unspecified)", "fold change": 1.23},
      {"molecule": "O=C(NC1CCCc2ccccc21)c1cccc(NC2=NC3CS(=O)(=O)CC3S2)c1", "note": "(stereo unspecified)", "fold change": 1.36},
      {"molecule": "COc1cc2[nH]c(C)cc(=O)c2cc1OC", "fold change": 1.12},
      {"molecule": "O=C(CCN1C(=O)c2ccccc2S1(=O)=O)Nc1cccc(Br)c1", "fold change": 1.01},
      {"molecule": "O=C1C2ON(c3ccccc3)C(c3ccncc3)C2C(=O)N1c1ccc(N2CCOCC2)cc1", "note": "(stereo unspecified)", "fold change": -1.7},
      {"molecule": "COc1ccc(C2c3c(oc4ccc(F)cc4c3=O)C(=O)N2Cc2ccc3c(c2)OCO3)cc1", "note": "(stereo unspecified)", "fold change": -1.27},
      {"molecule": "Cc1csc(NC(=O)C2=CCN(S(=O)(=O)c3ccccc3)CC2)n1", "fold change": 1.13},
      {"molecule": "COc1ccc(Nc2c(-c3ccc(N4CCOCC4)cc3)nc3ncccn23)cc1OC", "fold change": -1.26},
      {"molecule": "Cc1ccc(CN2C(=O)/C(=C/c3c(NCCO)nc4ccc(C)cn4c3=O)SC2=S)cc1", "fold change": -1.97},
      {"molecule": "O=C(NC1CCCCC1)C(=O)c1c(-c2ccccc2)cc2ccccn12", "fold change": 1.24},
      {"molecule": "COc1ccc2c(c1)NC(=O)C2(O)C(F)(F)F", "note": "(stereo unspecified)", "fold change": "2.17 (active)"},
      {"molecule": "COc1ccccc1CNc1nc2ccccc2n2nnnc12", "fold change": "-3.71 (active)"},
      {"molecule": "Fc1ccc(Nc2nnc(Cc3ccncc3)c3ccccc23)cc1", "fold change": -1.37},
      {"molecule": "Cc1ccc(N2C(=O)c3n[nH]c(C)c3C2c2ccccc2F)cc1", "note": "(stereo unspecified)", "fold change": 1.63},
      {"molecule": "Cn1c(=O)[nH]c(=O)c2c1nc(NCCc1ccccc1)n2CCO", "fold change": -1.23}
    ]}
  ]
}
